Test [1] is described as follows: ATG_ERE_CIS: Attagene CIS-FACTORIAL HepG2 Assay for Estrogen Response Element (ERE) (AID 2282940; active = hit-call score of the fitted dose curve at least 0.9, where 1 is the maximum; inactive = score below 0.9). The settings on record: HepG2 ERE cis-reporter, Attagene RNA transcript; actives raise or lower the signal. The procedure, abridged:
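Cells used were human hepatoma HepG2, transfected with multiple reporter transcription units under cis-regulatory promoters. Reporter mRNA, read 24 h post-dosing via fluorescent RT-PCR products on capillary electrophoresis, was fitted bidirectionally relative to DMSO.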

Test [2] addresses Estrogen-related receptor gamma (Homo sapiens) (UniProt P62508). In words: ATG_ERRg_TRANS: Attagene TRANS-FACTORIAL HepG2 Assay for human Estrogen-Related Receptor gamma (ERRg) (AID 2282977).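 Also: hits increase reporter signal over DMSO so potencies reflect activators.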 The settings on record: HepG2 Attagene TRANS reporter, ERRg transactivation. The method, boiled down:
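Transfect HepG2 with multiple GAL4-UAS reporter transcription units; dose chemicals 24 h; isolate RNA, reverse-transcribe with oligo(dT), PCR-amplify, label with 6-FAM, digest with HpaI; size fragments by capillary electrophoresis. DMSO serves as negative control.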

In test [3] the target is Bile acid receptor (Homo sapiens) (UniProt Q96RI1). The test is described as follows: ATG_FXR_TRANS: Attagene TRANS-FACTORIAL HepG2 Assay for Farnesoid X Receptor (FXR) (AID 2282979).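 Also: hits raise reporter mRNA above DMSO so AC50 marks FXR activation.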 The settings on record: HepG2 Attagene TRANS FXR-GAL4 reporter transcription. The method, boiled down: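 HepG2 cells were transiently transfected with GAL4-UAS reporters driven by chimeric NR-Gal4 proteins and dosed for 24 h. Reporter mRNA was quantified by RT-PCR, fluorescent labelling, HpaI digestion and capillary electrophoresis, with gain of signal scored versus DMSO.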
Sequence of Bile acid receptor (Homo sapiens) (Q96RI1 whole entry, looked up, the tested form may be a part): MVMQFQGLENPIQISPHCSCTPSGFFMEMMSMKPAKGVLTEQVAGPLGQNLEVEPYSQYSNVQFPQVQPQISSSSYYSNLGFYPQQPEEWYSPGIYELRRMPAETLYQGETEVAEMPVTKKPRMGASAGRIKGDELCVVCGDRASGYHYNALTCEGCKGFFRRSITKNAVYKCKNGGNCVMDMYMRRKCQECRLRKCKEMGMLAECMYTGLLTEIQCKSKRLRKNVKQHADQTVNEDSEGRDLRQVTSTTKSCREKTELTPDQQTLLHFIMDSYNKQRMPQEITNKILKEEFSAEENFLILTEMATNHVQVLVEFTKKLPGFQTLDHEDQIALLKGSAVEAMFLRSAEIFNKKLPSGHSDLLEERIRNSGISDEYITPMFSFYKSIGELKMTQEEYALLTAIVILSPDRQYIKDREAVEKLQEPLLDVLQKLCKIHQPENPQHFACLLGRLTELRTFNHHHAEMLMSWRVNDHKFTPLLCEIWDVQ

Test [4] deals with human Thyroid Receptor alpha (THRa1), THRA (gene 7067) (UniProt P10827). The test is described as follows: ATG_THRa1_TRANS: Attagene TRANS-FACTORIAL HepG2 Assay for human Thyroid Receptor alpha (THRa1) (AID 2283014). The procedure, abridged:
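HepG2 cells transiently transfected with chimeric NR-Gal4 and GAL4-UAS reporter units, dosed 24 h. Reporter mRNA quantified by RT-PCR, fluorescent labeling, HpaI digestion and capillary electrophoresis; gain-of-signal fit versus DMSO.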

For test [5], the target named is Estrogen receptor beta (Homo sapiens) (UniProt Q92731). The test is described as follows: OT_ER_ERbERb_1440: Odyssey Thera (OT) 24-hour HEK293T Protein-Complementation Assay for Estrogen Receptor-beta/-beta Homodimer (AID 2283380).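 Also: fluorescence gain from ER beta LBD homodimer complementation read by laser scanning cytometry; scored as signal increase over DMSO baseline for both agonists and antagonists.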 The procedure, abridged:
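HEK293T cells stably expressing human ER-beta LBD (aa 310-547) PCA homodimer pair, dosed 24 h; formaldehyde-fixed, Draq5-stained. Readout: increase in nuclear (agonist) or nuclear plus cytoplasmic (antagonist) fluorescence intensity versus DMSO, gain-of-signal fitting.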

Test [6] has as its target Retinoic acid receptor RXR-alpha (Homo sapiens) (UniProt P19793). The test is described as follows: OT_NURR1_NURR1RXRa_0480: Odyssey Thera (OT) 8-hour HEK293T Protein Complementation Assay for Nurr1/retinoid X receptor (RXR) (AID 2283385). The method, boiled down:
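8 h compound exposure, HEK293T; Nurr1/RXRα fragment complementation; fluorescence intensity; positive fitting direction vs DMSO baseline.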

The target is the same in test [7]. The test is described as follows: OT_NURR1_NURR1RXRa_1440: Odyssey Thera (OT) 24-hour HEK293T Protein Complementation Assay for Nurr1/retinoid X receptor (RXR) (AID 2283386). The procedure, abridged:
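Interaction of Nurr1 with RXRα brings fused reporter fragments together in human HEK293T cells, restoring a functional reporter. Fluorescence intensity is measured 24 h after chemical treatment, and values are analysed in the positive direction against DMSO.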

Test [8] has as its target Peroxisome proliferator-activated receptor gamma (Homo sapiens) (UniProt P37231). In words: OT_PPARg_PPARgSRC1_1440: Odyssey Thera (OT) 24-hour Protein-Complementation Assay for Peroxisome Proliferator-activated Receptor Gamma/ SRC-1 Co-activator (AID 2283388). The method, boiled down: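 HEK293T transiently transfected with PPARg/SRC-1 split-Venus YFP fusions 48 h before dosing, then treated 24 h at 37C. Fixed cells imaged; nuclear/cytoplasmic 488 nm fluorescence ratio, gain of signal versus DMSO.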

Test [9] is described as follows: CCTE_Harrill_HTTr_Apoptosis_MCF7: CCTE's 6-hour Apoptosis Assessment for the High-Throughput Transcriptomics (HTTr) Platform, in MCF-7 cells cultured in DMEM + 10% fetal bovine serum, Harrill Lab (AID 2284011; active = hit-call score of the fitted dose curve at least 0.9, where 1 is the maximum; inactive = score below 0.9). The procedure, abridged:
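MCF-7 cells in DMEM + 10% FBS exposed 6 h to chemicals over an eight-point dilution series. Caspase-3/7 activation imaged by high-content CellEvent Green staining; fitted bidirectionally versus DMSO.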

Test [10] is described as follows: CCTE_Harrill_HTTr_CellCount_MCF7: CCTE's Cell Proliferation Assessment for the High-Throughput Transcriptomics (HTTr) Platform, Harrill Lab (AID 2284012).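 Also: cells exposed to compound for six hours; intended direction is loss of nuclei count meaning fewer cells.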 The method, boiled down: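 Chemicals in eight-point dilution series are added to MCF-7 cells for six hours, nuclei are stained with Hoechst and imaged, and per-well nuclei counts are fitted in both directions relative to DMSO controls.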

The target in test [11] is Estrogen receptor (Homo sapiens) (UniProt P03372). In words: ATG_ERa_TRANS: Attagene TRANS-FACTORIAL HepG2 Assay for human Estrogen Receptor alpha (ERa) (AID 2282970). The settings on record: HepG2 Attagene TRANS ERa GAL4 reporter, mRNA. The procedure, abridged: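 HepG2 cells transiently transfected with multiplexed GAL4-UAS reporter units read out chimeric NR-Gal4 activity. After 24 h compound exposure, reporter mRNA was quantified by RT-PCR, 6-FAM labeling, HpaI digestion and capillary electrophoresis, relative to DMSO.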
Sequence of Estrogen receptor (Homo sapiens) (P03372 whole entry, looked up, the tested form may be a part): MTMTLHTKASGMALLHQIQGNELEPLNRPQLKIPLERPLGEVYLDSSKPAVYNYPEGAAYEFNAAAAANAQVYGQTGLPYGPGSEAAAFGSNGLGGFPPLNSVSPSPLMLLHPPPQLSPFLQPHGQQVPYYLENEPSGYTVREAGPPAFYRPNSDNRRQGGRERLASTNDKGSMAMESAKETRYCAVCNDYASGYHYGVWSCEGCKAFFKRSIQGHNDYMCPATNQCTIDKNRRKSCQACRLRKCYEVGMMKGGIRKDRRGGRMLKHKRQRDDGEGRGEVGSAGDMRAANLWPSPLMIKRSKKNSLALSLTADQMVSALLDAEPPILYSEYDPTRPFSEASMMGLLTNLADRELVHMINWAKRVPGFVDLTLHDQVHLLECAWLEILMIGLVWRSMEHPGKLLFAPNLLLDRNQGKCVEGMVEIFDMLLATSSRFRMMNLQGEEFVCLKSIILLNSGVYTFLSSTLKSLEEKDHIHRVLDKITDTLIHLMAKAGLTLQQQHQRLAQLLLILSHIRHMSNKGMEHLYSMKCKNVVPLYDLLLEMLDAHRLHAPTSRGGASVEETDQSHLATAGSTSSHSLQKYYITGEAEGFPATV

A short description of test [12]: BSK_3C_uPAR: BioMAP Diversity Plus: 3C Assay for Urokinase-type plasminogen activator receptor (uPAR) Biomarker Activity (AID 2282998; active = hit-call score of the fitted dose curve at least 0.9, where 1 is the maximum; inactive = score below 0.9). The settings on record: BioMAP 3C HUVEC, uPAR biomarker ELISA; actives raise or lower the signal. The procedure, abridged:
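Dose primary human umbilical vein endothelial cells, incubate 24 h, measure cell-surface uPAR by ELISA, then fit the signal in both directions against the DMSO negative control.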

Test [13] in a line: BSK_4H_Eotaxin3: BioMAP Diversity Plus: 4H Assay for Eotaxin 3 Biomarker Activity (AID 2283000; active = hit-call score of the fitted dose curve at least 0.9, where 1 is the maximum; inactive = score below 0.9;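 as to outcome: CCL26 protein level quantified by ELISA in parallel with SRB cytotoxicity check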). The settings on record: primary human endothelial cells (HUVEC); actives raise or lower the signal. The method, boiled down:
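Eotaxin-3 (CCL26) levels were measured by ELISA in HUVEC primary cultures 24 h post-dosing. Gain or loss of signal was fitted in both directions, with DMSO serving as baseline and negative control.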

Read-out in test [14]: Intercellular Adhesion Molecule 1 (ICAM1), ICAM1 (gene 3383)
The test is described as follows: BSK_3C_ICAM1: BioMAP Diversity Plus: 3C Assay for Intercellular Adhesion Molecule 1 (ICAM1) Biomarker Activity (AID 2283003; active = hit-call score of the fitted dose curve at least 0.9, where 1 is the maximum; inactive = score below 0.9). The settings on record: primary human endothelial cells (HUVEC); actives raise or lower the signal. The procedure, abridged:
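ICAM-1 levels measured by ELISA after HUVEC cultures in the 3C system had been dosed for 24 h. Gain or loss of signal relative to DMSO was fitted in both directions.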

Read-out in test [15]: Monocyte Chemoattractant Protein-1 (MCP1), CCL2 (gene 6347)
In words: BSK_4H_MCP1: BioMAP Diversity Plus: 4H Assay for Monocyte Chemoattractant Protein-1 (MCP1) Biomarker Activity (AID 2283018; active = hit-call score of the fitted dose curve at least 0.9, where 1 is the maximum; inactive = score below 0.9). The settings on record: primary human endothelial cells (HUVEC); actives raise or lower the signal. The procedure, abridged: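 ELISA read-out of MCP-1 from human vascular endothelial primary cells taken at 24 hours after compound exposure. Activity was fitted in both directions relative to DMSO, which served as negative control.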

Read-out in test [16]: Thrombomodulin, THBD (gene 7056)
In words: BSK_CASM3C_Thrombomodulin: BioMAP Diversity Plus: CASM3C Assay for Thrombomodulin Biomarker Activity (AID 2283051; active = hit-call score of the fitted dose curve at least 0.9, where 1 is the maximum; inactive = score below 0.9;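 also: thrombomodulin protein level measured by ELISA 24 h after dosing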). The settings on record: primary human coronary artery smooth muscle cells; actives raise or lower the signal.

The target in test [17] is Steroid hormone receptor ERR1 (Homo sapiens) (UniProt P11474). The test is described as follows: ATG_ERRa_TRANS: Attagene TRANS-FACTORIAL HepG2 Assay for human Estrogen-Related Receptor alpha (ERRa) (AID 2282971). The settings on record: HepG2 Attagene TRANS reporter, ERRa transactivation. The procedure, abridged:
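HepG2 cells transiently transfected with GAL4-UAS reporter units and chimeric NR-Gal4 constructs; after 24 hour compound incubation, reporter mRNA quantified by RT-PCR, fluorescent labelling and capillary electrophoresis, gain of signal versus DMSO.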

Test [18] concerns the target Estrogen receptor beta (Homo sapiens) (UniProt Q92731). The test is described as follows: OT_ER_ERbERb_0480: Odyssey Thera (OT) 8-hour HEK293T Protein-Complementation Assay for Estrogen Receptor-beta/-beta Homodimer (AID 2283357).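 Also: active means signal gain over DMSO baseline.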 The method, boiled down:
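Readout: increase in mean fluorescence intensity (nucleus for agonists; nucleus plus cytoplasm for antagonists) relative to DMSO, from a reporter-fragment complementation of human ER-beta LBD homodimer in HEK293T cells dosed 8 hours.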

Test [19] in a line: ACEA_AR_agonist_AUC_viability: ACEA Biosciences xCELLigence Real-Time Cell Analysis on Androgen Receptor Agonism for Viability (AID 2283775).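 As to AC50: viability read 80 hours after compound addition.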 The procedure, abridged: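 Real-time impedance tracking of 22Rv1 growth, readings every 5 min for 5 h then hourly; area-under-curve viability endpoint at 80 hours, relative to DMSO. Compounds at eight concentrations, 1:4 steps, top 100 uM, n = 2.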

Test [20] in a line: ACEA_AR_antagonist_AUC_viability: ACEA Biosciences xCELLigence Real-Time Cell Analysis on Androgen Receptor Antagonism for Viability (AID 2283776).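 Also: 22Rv1 human prostate cancer cells growing on impedance electrode plates; hits lower the growth signal relative to DMSO meaning cytotoxicity.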 The method, boiled down:
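Real-time electrical impedance tracks 22Rv1 proliferation after continuous compound exposure (top 100 uM final, 1:4 steps, 8 concentrations). The 80 h area-under-curve serves as the cytotoxicity readout relative to DMSO.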

Inconclusive results are not listed. Some compounds were tested as several samples or in several runs, with calls that do not always agree. Calls of active or inactive are those of the source. The calls were made as follows, unless noted: active = hit-call score of the fitted dose curve at least 0.9, where 1 is the maximum; inconclusive = response in the unintended direction; inactive = score below 0.9.

Sequence of Estrogen receptor beta (Homo sapiens) (Q92731 whole entry, looked up, the tested form may be a part): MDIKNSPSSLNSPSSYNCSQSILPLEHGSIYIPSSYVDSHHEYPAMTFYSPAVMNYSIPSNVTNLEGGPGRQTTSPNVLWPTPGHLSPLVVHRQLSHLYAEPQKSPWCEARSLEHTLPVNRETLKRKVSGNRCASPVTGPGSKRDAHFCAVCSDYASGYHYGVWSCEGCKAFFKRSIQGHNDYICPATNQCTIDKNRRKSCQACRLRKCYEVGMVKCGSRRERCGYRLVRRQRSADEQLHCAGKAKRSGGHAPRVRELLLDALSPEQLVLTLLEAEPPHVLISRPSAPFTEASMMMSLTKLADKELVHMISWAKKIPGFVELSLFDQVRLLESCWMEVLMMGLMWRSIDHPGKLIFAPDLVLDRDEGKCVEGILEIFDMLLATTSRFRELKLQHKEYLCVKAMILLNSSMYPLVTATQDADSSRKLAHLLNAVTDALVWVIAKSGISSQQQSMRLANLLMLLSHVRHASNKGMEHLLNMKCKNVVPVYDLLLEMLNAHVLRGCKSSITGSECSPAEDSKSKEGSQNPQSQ
Sequence of Peroxisome proliferator-activated receptor gamma (Homo sapiens) (P37231 whole entry, looked up, the tested form may be a part): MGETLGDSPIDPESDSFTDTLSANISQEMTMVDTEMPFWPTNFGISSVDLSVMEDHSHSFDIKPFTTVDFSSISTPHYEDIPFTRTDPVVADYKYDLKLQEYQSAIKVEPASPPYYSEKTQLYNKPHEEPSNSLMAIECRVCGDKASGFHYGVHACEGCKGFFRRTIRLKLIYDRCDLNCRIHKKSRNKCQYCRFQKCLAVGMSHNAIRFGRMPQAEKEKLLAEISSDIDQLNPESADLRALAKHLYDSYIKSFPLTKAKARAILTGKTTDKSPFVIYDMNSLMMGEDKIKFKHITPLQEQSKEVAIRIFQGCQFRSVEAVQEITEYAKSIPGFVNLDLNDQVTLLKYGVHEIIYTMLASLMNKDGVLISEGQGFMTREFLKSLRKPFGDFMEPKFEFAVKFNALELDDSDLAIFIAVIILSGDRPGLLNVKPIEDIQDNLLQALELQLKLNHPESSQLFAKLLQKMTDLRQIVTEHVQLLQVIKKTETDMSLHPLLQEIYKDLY
Sequence of human Thyroid Receptor alpha (THRa1), THRA (gene 7067) (P10827 whole entry, looked up, the tested form may be a part): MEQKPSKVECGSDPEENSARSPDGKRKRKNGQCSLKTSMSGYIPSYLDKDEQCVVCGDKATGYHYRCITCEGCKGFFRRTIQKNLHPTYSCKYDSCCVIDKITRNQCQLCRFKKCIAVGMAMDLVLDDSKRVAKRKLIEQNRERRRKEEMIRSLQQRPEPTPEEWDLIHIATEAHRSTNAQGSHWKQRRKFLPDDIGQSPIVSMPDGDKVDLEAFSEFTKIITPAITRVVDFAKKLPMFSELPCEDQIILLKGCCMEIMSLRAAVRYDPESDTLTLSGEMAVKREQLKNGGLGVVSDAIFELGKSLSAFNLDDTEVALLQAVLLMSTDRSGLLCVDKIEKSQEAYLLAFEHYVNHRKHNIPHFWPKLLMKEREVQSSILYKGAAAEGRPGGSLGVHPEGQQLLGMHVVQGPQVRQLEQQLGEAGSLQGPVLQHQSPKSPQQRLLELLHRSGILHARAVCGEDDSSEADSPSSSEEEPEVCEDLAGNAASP
Sequence of Estrogen-related receptor gamma (Homo sapiens) (P62508 whole entry, looked up, the tested form may be a part): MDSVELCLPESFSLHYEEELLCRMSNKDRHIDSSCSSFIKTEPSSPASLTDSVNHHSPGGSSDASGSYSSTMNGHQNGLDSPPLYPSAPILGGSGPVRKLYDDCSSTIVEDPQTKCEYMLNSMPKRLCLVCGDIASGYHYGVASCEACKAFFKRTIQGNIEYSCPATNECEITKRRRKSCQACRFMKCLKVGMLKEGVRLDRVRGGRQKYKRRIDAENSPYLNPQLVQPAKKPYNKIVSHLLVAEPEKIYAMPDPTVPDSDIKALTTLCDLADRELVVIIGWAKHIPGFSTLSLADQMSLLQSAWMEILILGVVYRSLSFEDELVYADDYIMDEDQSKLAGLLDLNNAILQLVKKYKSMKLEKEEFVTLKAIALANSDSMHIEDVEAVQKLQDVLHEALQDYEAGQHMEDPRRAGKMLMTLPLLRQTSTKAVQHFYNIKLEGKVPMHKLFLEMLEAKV
Sequence of Retinoic acid receptor RXR-alpha (Homo sapiens) (P19793 whole entry, looked up, the tested form may be a part): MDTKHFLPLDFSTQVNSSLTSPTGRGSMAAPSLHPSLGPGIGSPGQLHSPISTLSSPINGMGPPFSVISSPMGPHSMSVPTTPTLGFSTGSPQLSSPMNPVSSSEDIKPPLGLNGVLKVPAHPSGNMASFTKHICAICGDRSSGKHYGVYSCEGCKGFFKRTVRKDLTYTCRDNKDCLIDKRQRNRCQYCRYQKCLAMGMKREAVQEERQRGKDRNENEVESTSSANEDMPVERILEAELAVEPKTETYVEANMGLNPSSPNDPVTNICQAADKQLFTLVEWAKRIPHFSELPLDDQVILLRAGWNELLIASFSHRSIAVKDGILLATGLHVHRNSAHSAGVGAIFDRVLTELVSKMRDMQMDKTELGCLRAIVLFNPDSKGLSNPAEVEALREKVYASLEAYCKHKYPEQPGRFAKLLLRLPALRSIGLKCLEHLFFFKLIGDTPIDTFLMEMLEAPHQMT
Sequence of Steroid hormone receptor ERR1 (Homo sapiens) (P11474 whole entry, looked up, the tested form may be a part): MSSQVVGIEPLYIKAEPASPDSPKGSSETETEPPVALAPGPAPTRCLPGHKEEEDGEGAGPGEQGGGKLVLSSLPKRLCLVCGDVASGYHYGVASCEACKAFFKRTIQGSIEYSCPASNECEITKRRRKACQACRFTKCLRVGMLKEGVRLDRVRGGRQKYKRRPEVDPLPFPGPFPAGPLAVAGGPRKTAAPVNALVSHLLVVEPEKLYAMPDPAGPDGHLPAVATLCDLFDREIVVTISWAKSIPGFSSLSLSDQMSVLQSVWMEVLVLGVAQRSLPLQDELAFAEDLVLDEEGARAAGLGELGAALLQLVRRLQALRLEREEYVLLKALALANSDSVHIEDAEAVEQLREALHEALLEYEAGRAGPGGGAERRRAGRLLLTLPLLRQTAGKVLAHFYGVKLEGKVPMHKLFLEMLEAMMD

`C=CC(=O)OCCCCOC(=O)C=C`: the molecule was classed as inactive in test [1] and in test [2].
As to `CCOP(=O)(OCC)Oc1ccc([N+](=O)[O-])cc1`, the call in test [3], in test [4], in test [5], in test [6], in [7] and in test [8] was inactive.
For `CN(C)CCC#N`, the molecule was classed as inactive in test [1].
On to `COC(=O)c1ccccc1S(=O)(=O)NC(=O)Nc1nc(C)cc(C)n1`, for which the result in test [9] and in test [10] was inactive.
With `CNC(=O)Oc1cc(C)c(SC)c(C)c1`, the concentration at half-maximal activity (AC50) in [1] is 26.5 µM (active); in test [11] it was 8.61 µM (active); in test [13], 20 µM (active). In addition, the result in [12], in [14], in [15], in test [16] and in [10] was inactive.
Turning to `CC1(C)[C@H](C(=O)O[C@H](C#N)c2cccc(Oc3ccccc3)c2)[C@@H]1C=C(Br)Br`, the outcome in test [17], in test [12], in test [13], in [14], in test [4] and in [15] was inactive. Besides, the outcome in [16], in [18], in test [5], in [6], in test [8] and in test [19] was inactive. For the same molecule, the result in test [20] was inactive. The AC50 in test [12] is 0.0401 µM (active); in test [13], 0.3 µM (active); in test [15] it was 0.252 µM (active); in test [16], 8.23 µM (active); in [19], 50 µM (active); in test [20] it was 50 µM (active).
Regarding `CCC(C)c1cc(C(C)(C)C)cc(-n2nc3ccccc3n2)c1O` (configuration not stated), the molecule was called inactive in test [3] and in test [4].
For the molecule `CCC(C)c1cc([N+](=O)[O-])cc([N+](=O)[O-])c1OC(=O)C=C(C)C` (configuration not stated), the AC50 in [12] is 7.18 µM (active); in test [13], 6.83 µM (active); in test [14] it was 30.4 µM (active); in [15] it was 5.34 µM (active). Moreover, the result in [16] was inactive.
With `CCC(Br)(CC)C(=O)NC(N)=O`, the call in [3] and in test [4] was inactive.
As for `COc1cc(OC)nc(Oc2cccc(Oc3nc(OC)cc(OC)n3)c2C(=O)O)n1`, the molecule was called inactive in test [3], in test [18], in test [5], in [6], in [7] and in test [8]. Also, the molecule was classed as inactive in [19], in test [20] and in test [9].
Take `CCCCCc1cc(O)cc(O)c1`: in [3], the result was inactive.
For `CC(C)C#N`, the outcome in test [4], in [8], in test [19] and in test [20] was inactive.
For `N#Cc1cc(I)c(O)c(I)c1`, the outcome in test [17], in [2] and in test [9] was inactive.
Turning to `Nc1ccc(Cl)c(Cl)c1`, the molecule was classed as inactive in [2], in test [4], in [18], in test [5], in [6] and in [7]. In addition, the molecule was classed as inactive in test [8], in [19], in test [9] and in [10]. The AC50 in test [20] was 1.14 µM (active).
For `O=[N+]([O-])O`, the result in test [12], in test [13], in test [14], in test [15], in test [16] and in test [6] was inactive. Further, the molecule was called inactive in test [7], in [8], in [19], in test [20] and in test [10]. The AC50 in test [13] was 0.433 µM (active).

The values are drawn from PubChem BioAssay (EPA / NIEHS).
